In PubChem BioAssay (NCATS):
Records with an inconclusive call do not appear. Entries that show only a call come without a potency. Values without a mark were called inactive. Active and inactive are the calls of the source. Calls follow the shape of the dose curve; as a rule, active = well fitted curve in the direction sought with a large enough effect; inconclusive = small, poorly fitted or top-dose-only effect, or another doubt; inactive = no such curve, though single readings can be large; an effect the other way counts as inactive or inconclusive.

Assays:
[1] = biological target: Aldehyde dehydrogenase, mitochondrial (Homo sapiens) (UniProt P05091); test: qHTS for Inhibitors of the Aldehyde Dehydrogenase Family (ALDH2) Primary screen (AID 2061308); also: nearly all actives have a fitted effect of over 55% in size
[2] = biological target: Retinaldehyde dehydrogenase 3 (Homo sapiens) (UniProt P47895); test: qHTS for Inhibitors of the Aldehyde Dehydrogenase Family (ALDH1A3) Primary screen (AID 2061315)

Row | Compound | Potency [1] | Potency [2] | activity change, negative = inhibition [1] | activity change, negative = inhibition [2]
1 | Cc1nc(NC2CCCCC2)c2nc(-c3ccccc3)n(CCCN3CCCCC3C)c2n1 (stereo unspecified) | inactive | inactive | – | –
2 | Cc1nc(CN(C)c2ncnc3ccc(-c4ccc5c(c4)OCO5)cc23)cs1 | inactive | inactive | – | –
3 | C[C@@H]1CN(c2c(F)c(F)c3c(=O)c(C(=O)O)cn(C4CC4)c3c2F)C[C@H](C)N1 | – | – | -0.742% [at 11.2 µM] | 1.69% [at 11.2 µM]
4 | Cc1nc(NC2CCCCC2)c2nc(-c3ccccc3)n(CCN3CCCC3)c2n1 | inactive | inactive | – | –
5 | O=[S+]([O-])(c1cc2ccccc2o1)N1CCN([S+](=O)([O-])c2c(F)cccc2F)CC1 | inactive | inactive | – | –
6 | Cc1ccc(OCCn2c(CCNCC3CCCCC3)nc3ccccc32)cc1 | inactive | inactive | – | –
7 | COc1c2cc(c(O)c1OC)CCCCC(O)CCc1ccc(O)c-2c1 (stereo unspecified) | inactive | inactive | – | –
8 | O=C(CCCc1ccccc1)NC(c1ccco1)c1cc(Cl)c2cccnc2c1O (stereo unspecified) | inactive | inactive | – | –
9 | Cc1cn([C@H]2C[C@H](N[S+](=O)([O-])Cc3cccc([N+](=O)[O-])c3)[C@@H](CO)O2)c(=O)[nH]c1=O | inactive | inactive | – | –
10 | Cc1cc(NCc2ccc(NC(=O)Cc3ccc(Cl)c(Cl)c3)cc2)no1 | inactive | inactive | – | –
11 | Cc1cc(NC(=O)Nc2nnc(C3CCCCC3)s2)ccc1Cl | inactive | inactive | – | –
12 | CCC(=O)NC(c1ccc2c(c1)OCO2)c1cc(Cl)c2cccnc2c1O (stereo unspecified) | inactive | inactive | – | –
13 | O=S(=O)(NC1CCN(S(=O)(=O)c2ccc3c(c2)OCCO3)C1)c1c(F)cccc1F (stereo unspecified) | inactive | inactive | – | –
